Read-out in test [1]: Interleukin-1 alpha (IL1a), IL1A (gene 3552)
Briefly: BSK_KF3CT_IL1a: BioMAP Diversity Plus: KF3CT Assay for Interleukin-1 alpha (IL1a) Biomarker Activity (AID 2283070). The conditions noted are these: primary human keratinocytes with fibroblasts; actives raise or lower the signal. Put shortly:
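Primary skin co-culture (keratinocytes, foreskin fibroblasts), 24 h exposure; ELISA for IL-1a; bidirectional curve fit vs DMSO.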

Read-out in test [2]: TIMP metallopeptidase inhibitor 2 (TIMP2), TIMP2 (gene 7077)
The test can be described thus: BSK_KF3CT_TIMP2: BioMAP Diversity Plus: KF3CT Assay for TIMP metallopeptidase inhibitor 2 (TIMP2) Biomarker Activity (AID 2283071). The conditions noted are these: primary human keratinocytes with fibroblasts; actives raise or lower the signal. In short, it runs like this: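 ELISA readout of TIMP-2 in keratinocyte plus foreskin fibroblast co-cultures (human skin primary cells), 24 h post-dose. Gain or loss of signal fitted relative to DMSO.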

Read-out in test [3]: C-C motif chemokine 2 (Homo sapiens) (UniProt P13500)
Briefly: BSK_KF3CT_MCP1: BioMAP Diversity Plus: KF3CT Assay for Monocyte Chemoattractant Protein 1 (MCP1/CCL2) Biomarker Activity (AID 2283073). The conditions noted are these: primary human keratinocytes with fibroblasts; actives raise or lower the signal. In short, it runs like this: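 ELISA read-out of MCP-1, 24 h post-dose, in primary human skin keratinocytes co-cultured with fibroblasts. Parallel SRB staining monitors cytotoxicity; changes fitted both directions relative to DMSO.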

Read-out in test [4]: Matrix Metallopeptidase 9 (MMP9), MMP9 (gene 4318)
Briefly: BSK_KF3CT_MMP9: BioMAP Diversity Plus: KF3CT Assay for Matrix Metallopeptidase 9 (MMP9) Biomarker Activity (AID 2283074).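 On AC50: MMP9 protein level quantified by ELISA in the co-culture.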 The conditions noted are these: primary human keratinocytes with fibroblasts; actives raise or lower the signal. Put shortly: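 ELISA read-out of MMP-9 at 24 h post-dosing in a co-culture of human skin keratinocytes and foreskin fibroblasts. Gain or loss of signal was fitted in both directions against DMSO.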

Read-out in test [5]: CD40, CD40 (gene 958)
The test can be described thus: BSK_LPS_CD40: BioMAP Diversity Plus: LPS Assay for CD40 Biomarker Activity (AID 2283076). The conditions noted are these: primary human HUVEC with PBMC; actives raise or lower the signal. Put shortly: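 In the LPS system of human endothelial cells with peripheral blood mononuclear cells, CD40 levels were read by ELISA 24 h post-treatment. Signal changes in either direction were fitted against the DMSO baseline, with parallel SRB protein staining.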

Read-out in test [6]: Interleukin-8 (IL8), CXCL8 (gene 3576)
The test can be described thus: BSK_LPS_IL8: BioMAP Diversity Plus: LPS Assay for Interleukin-8 (IL8) Biomarker Activity (AID 2283078). The conditions noted are these: primary human HUVEC with PBMC; actives raise or lower the signal. In short, it runs like this:
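ELISA read-out of IL-8 after 24 h chemical treatment of LPS-activated endothelial/PBMC human primary co-cultures. Changes either up or down relative to DMSO; overt cytotoxicity checked by sulforhodamine B staining in parallel wells.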

Test [7] is described as follows: BSK_LPS_SRB: Viability Assessment in the BioMAP Diversity Plus: LPS Assay (AID 2283079).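 Further: total protein by sulforhodamine B absorbance as a cytotoxicity measure; measured one day after compound addition.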 To be noted: primary human HUVEC with PBMC. In short, it runs like this: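 SRB viability endpoint: cells fixed with 10% TCA, stained with 0.1% SRB, read at 560 nm, 24 h post-dose. HUVEC/PBMC co-culture; signal change in either direction scored relative to DMSO.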
Read-out in test [8]: Interleukin-1 alpha (IL1a), IL1A (gene 3552)
The test can be described thus: BSK_LPS_IL1a: BioMAP Diversity Plus: LPS Assay for Interleukin-1 alpha (IL1a) Biomarker Activity (AID 2283080). To be noted: primary human HUVEC with PBMC; actives raise or lower the signal. Put shortly:
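Readout is IL-1a level by ELISA, 24 h post-dose, fitted as gain or loss relative to DMSO. System: LPS-activated human primary co-culture of vascular endothelium and peripheral blood mononuclear cells, with parallel SRB total-protein cytotoxicity.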

Read-out in test [9]: Monocyte Chemoattractant Protein-1 (MCP1), CCL2 (gene 6347)
Briefly: BSK_LPS_MCP1: BioMAP Diversity Plus: LPS Assay for Monocyte Chemoattractant Protein-1 (MCP1) Biomarker Activity (AID 2283081).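 On AC50: secreted MCP-1 protein quantified by ELISA in culture supernatant.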 To be noted: primary human HUVEC with PBMC; actives raise or lower the signal. In short, it runs like this:
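Secreted MCP-1 read by ELISA at 24 h post-dosing in an LPS-activated co-culture of endothelial cells with peripheral blood mononuclear cells. Fits run in both directions, DMSO as baseline; parallel SRB staining tracks overt cytotoxicity.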

A short description of test [10]: BSK_LPS_PGE2: BioMAP Diversity Plus: LPS Assay for Prostaglandin E2 (PGE2) Biomarker Activity (AID 2283082).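 On AC50: secreted prostaglandin E2 measured by ELISA in LPS-stimulated co-culture.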 The conditions noted are these: primary human HUVEC with PBMC; actives raise or lower the signal. Put shortly:
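ELISA read-out of PGE2 from human umbilical vein endothelial cells co-cultured with peripheral blood mononuclear cells under LPS, 24 h post-dose. Gain or loss of signal scored relative to DMSO baseline.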

Read-out in test [11]: Macrophage colony-stimulating factor (MCSF), CSF1 (gene 1435)
Briefly: BSK_LPS_MCSF: BioMAP Diversity Plus: LPS Assay for Macrophage colony-stimulating factor (MCSF) Biomarker Activity (AID 2283083). To be noted: primary human HUVEC with PBMC; actives raise or lower the signal. Put shortly:
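Bidirectional fitting against DMSO was applied to M-CSF levels read by ELISA at 24 h post-dose. The system pairs human umbilical vein endothelium with peripheral blood mononuclear cells; parallel SRB staining tracked cytotoxicity.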

Read-out in test [12]: Tissue Factor, F3 (gene 2152)
The test can be described thus: BSK_LPS_TissueFactor: BioMAP Diversity Plus: LPS Assay for Tissue Factor Biomarker Activity (AID 2283084). To be noted: primary human HUVEC with PBMC; actives raise or lower the signal. Put shortly: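 Compound was added to an endothelial cell/PBMC co-culture, and after 24 h tissue factor (CD142) was read by ELISA. Gain or loss of signal was fitted against a DMSO baseline, and parallel SRB staining (560 nm) tracked overt cytotoxicity.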

Read-out in test [13]: Tumor necrosis factor (Homo sapiens) (UniProt P01375)
Briefly: BSK_LPS_TNFa: BioMAP Diversity Plus: LPS Assay for Tumour Necrosis Factor alpha (TNFa) Biomarker Activity (AID 2283085).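 On AC50: TNFa protein level quantified by ELISA in the co-culture.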 To be noted: primary human HUVEC with PBMC; actives raise or lower the signal. In short, it runs like this:
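HUVEC/PBMC co-culture, LPS-stimulated; 24 h post-dose; TNFa by ELISA; gain or loss of signal fitted bidirectionally vs DMSO baseline.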

Read-out in test [14]: Vascular cell adhesion molecule 1 (VCAM1), VCAM1 (gene 7412)
The test can be described thus: BSK_LPS_VCAM1: BioMAP Diversity Plus: LPS Assay for Vascular cell adhesion molecule 1 (VCAM1) Biomarker Activity (AID 2283086). The conditions noted are these: primary human HUVEC with PBMC; actives raise or lower the signal. Put shortly: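 ELISA read-out of VCAM-1 at 24 h post-dosing in an LPS-driven HUVEC/PBMC primary human co-culture; gain or loss of signal fitted bidirectionally against DMSO baseline. Cytotoxicity tracked in parallel cultures by SRB total-protein staining.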

Read-out in test [15]: CD38, CD38 (gene 952)
The test can be described thus: BSK_SAg_CD38: BioMAP Diversity Plus: SAg Assay for CD38 Biomarker Activity (AID 2283087). To be noted: primary human HUVEC with PBMC; actives raise or lower the signal. Put shortly:
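Measures CD38 on a human endothelial/PBMC co-culture driven by SEB and TSST-1, 24 h after compound exposure, using ELISA with fluorescence detection; DMSO defines baseline for bidirectional curve fitting.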

Read-out in test [16]: CD40, CD40 (gene 958)
Briefly: BSK_SAg_CD40: BioMAP Diversity Plus: SAg Assay for CD40 Biomarker Activity (AID 2283088). The conditions noted are these: primary human HUVEC with PBMC; actives raise or lower the signal. In short, it runs like this:
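CD40 is measured by fluorescence ELISA in an endothelial/PBMC primary human co-culture at 24 h post-dose. Fitting is bidirectional, DMSO baseline. Parallel SRB staining (560 nm) flags cytotoxicity.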

Read-out in test [17]: CD69, CD69 (gene 969)
The test can be described thus: BSK_SAg_CD69: BioMAP Diversity Plus: SAg Assay for CD69 Biomarker Activity (AID 2283089).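 On AC50: cell surface CD69 protein quantified by ELISA with fluorescence detection.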 The conditions noted are these: primary human HUVEC with PBMC; actives raise or lower the signal. Put shortly: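 ELISA, fluorescence read-out: CD69 on human umbilical vein endothelial cell + PBMC co-culture, 24 h post-dosing. Gain or loss of signal fitted bidirectionally against DMSO baseline.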

Read-out in test [18]: Transforming growth factor beta 1 (TGFb1), TGFB1 (gene 7040)
The test can be described thus: BSK_KF3CT_TGFb1: BioMAP Diversity Plus: KF3CT Assay for Transforming growth factor beta 1 (TGFb1) Biomarker Activity (AID 2283072). To be noted: primary human keratinocytes with fibroblasts; actives raise or lower the signal. Put shortly: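 Read-out: ELISA for TGF-b1 in keratinocyte/foreskin fibroblast human skin co-culture, 24 h after dosing; bidirectional curve fit vs DMSO baseline; gain or loss of signal scored.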

Read-out in test [19]: E-selectin (Homo sapiens) (UniProt P16581)
The test can be described thus: BSK_LPS_Eselectin: BioMAP Diversity Plus: LPS Assay for Eselectin Biomarker Activity (AID 2283077). To be noted: primary human HUVEC with PBMC; actives raise or lower the signal. Put shortly:
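E-selectin ELISA on LPS-stimulated endothelial cell/PBMC co-cultures, read 24 h post-treatment; gains and losses fitted against DMSO. Parallel SRB staining (0.1% SRB after 10% TCA fixation, 560 nm) flags overt cytotoxicity.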

Read-out in test [20]: urokinase plasminogen activator (uPA), PLAU (gene 5328)
Briefly: BSK_KF3CT_uPA: BioMAP Diversity Plus: KF3CT Assay for urokinase plasminogen activator (uPA) Biomarker Activity (AID 2283075). The conditions noted are these: primary human keratinocytes with fibroblasts; actives raise or lower the signal. Put shortly:
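Skin co-culture (keratinocytes + foreskin fibroblasts), human primary; 24 h post-dose; uPA by ELISA; gain/loss fit vs DMSO baseline.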

The term AC50 denotes the midpoint of the concentration-response curve, whichever way the signal moves.

Several values for one entry are separate records, joined by “and”; a condition that tells them apart may be missing. Equal values may be shown once. Activity calls are given as the source filed them. How the source made its calls: active means hit-call score of the fitted dose curve at least 0.9, where 1 is the maximum; inactive means score below 0.9.

Sequence of E-selectin (Homo sapiens) (P16581 whole entry, looked up): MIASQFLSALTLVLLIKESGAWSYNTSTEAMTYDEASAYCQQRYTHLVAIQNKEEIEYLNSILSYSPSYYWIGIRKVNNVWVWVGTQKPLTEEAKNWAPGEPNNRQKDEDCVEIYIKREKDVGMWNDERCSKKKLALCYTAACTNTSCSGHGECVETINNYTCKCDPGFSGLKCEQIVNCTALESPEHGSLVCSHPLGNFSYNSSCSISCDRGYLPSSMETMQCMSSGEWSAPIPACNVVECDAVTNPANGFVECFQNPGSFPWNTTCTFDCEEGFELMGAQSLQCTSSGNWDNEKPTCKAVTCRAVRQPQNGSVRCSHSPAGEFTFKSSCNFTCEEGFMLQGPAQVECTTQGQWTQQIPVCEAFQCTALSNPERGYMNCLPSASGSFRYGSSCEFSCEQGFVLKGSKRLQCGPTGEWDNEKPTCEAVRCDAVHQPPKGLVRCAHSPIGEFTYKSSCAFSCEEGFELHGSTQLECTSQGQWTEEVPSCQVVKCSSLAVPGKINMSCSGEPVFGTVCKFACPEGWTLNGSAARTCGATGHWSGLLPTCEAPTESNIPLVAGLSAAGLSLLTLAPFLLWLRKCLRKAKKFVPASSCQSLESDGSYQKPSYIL
Sequence of Tumor necrosis factor (Homo sapiens) (P01375 whole entry, looked up): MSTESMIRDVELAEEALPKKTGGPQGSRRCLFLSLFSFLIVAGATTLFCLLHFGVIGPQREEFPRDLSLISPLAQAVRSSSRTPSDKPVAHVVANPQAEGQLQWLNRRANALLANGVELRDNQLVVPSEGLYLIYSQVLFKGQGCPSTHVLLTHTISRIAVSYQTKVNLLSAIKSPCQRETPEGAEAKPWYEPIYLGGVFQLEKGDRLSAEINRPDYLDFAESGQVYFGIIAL

For `c1ccc(Nc2cccc3ccccc23)cc1`, the AC50 is 29.8 µM (active) and 28.6 µM (active) in test [1]; 34.5 µM (active) and 33.3 µM (active) in test [2]; 28.8 µM (active) and 26.7 µM (active) in test [3]; 31.3 µM (active) and 31.7 µM (active) in test [4]; 22.9 µM (active) and 30.7 µM (active) in test [5]; 24.5 µM (active) and 20 µM (active) in test [6]. Moreover, the AC50 in [7] is 31.5 µM (active) and 32.4 µM (active); in [8] it was 34.1 µM (active) and 34.7 µM (active); in [9], 27.8 µM (active) and 29.1 µM (active); in [10], 2.88 µM (active) and 2.19 µM (active); in test [11], 31.2 µM (active) and 16.1 µM (active); in test [13], 31.6 µM (active) and 29.9 µM (active). Further, the AC50 in test [14] is 32.5 µM (active) and 28.1 µM (active); in [15], 30.4 µM (active) and 31.1 µM (active); in [16], 28.9 µM (active) and 26.5 µM (active); in test [17] it was 30.4 µM (active) and 33.2 µM (active). Also, in [12], the result was inactive.
Turning to `O=C(Cl)c1c(Cl)c(Cl)c(C(=O)Cl)c(Cl)c1Cl`, the result in test [1], in test [2], in test [18], in test [3], in test [4] and in test [5] was inactive. Besides, the result in [19], in test [7], in [8], in [9], in [10] and in [11] was inactive. Further, the result in [13], in test [14], in [15] and in [17] was inactive.
As for `CCCC(C)C(=O)OCC` (configuration not stated), the result in test [1], in [2], in [3], in [4], in test [20] and in test [5] was inactive. Besides, the outcome in [19], in test [7], in [8], in test [9], in test [10] and in test [11] was inactive. Moreover, the result in [12], in test [13], in test [14], in test [15] and in [17] was inactive.
`CCC1(C)C(=O)N(Cl)C(=O)N1Cl` (configuration not stated): the result in test [1], in test [2], in test [18], in test [3], in test [4] and in test [5] was inactive. Also, the outcome in test [19], in test [7], in [8], in [9], in test [10] and in test [11] was inactive. For the same molecule, the result in test [12], in test [13], in [14], in [15] and in test [17] was inactive.

Source of the values: PubChem BioAssay (EPA / NIEHS).
